Assay in all cases: NCI-60 one-dose screen, 48 h (100 = growth as untreated, 0 = no growth, -100 = all killed)
Common to all, as to conditions: 10 µM unless noted

The test system of experiment [1] is SK-MEL-2 melanoma.
Experiment [2] has as its system EKVX NSCLC.
Experiment [3] relates to SN12C renal.
The subject of experiment [4] is UO-31 renal.
In experiment [5] the test system is TK-10 renal.
Experiment [6] relates to ACHN renal.
The subject of experiment [7] is CAKI-1 renal.
For experiment [8], the system named is A498 renal.
The test system of experiment [9] is CCRF-CEM leukemia.
The test system of experiment [10] is MOLT-4 leukemia.
Experiment [11] relates to RPMI-8226 leukemia.
Experiment [12] relates to OVCAR-8 ovarian.
Experiment [13] has as its system OVCAR-5 ovarian.
Experiment [14] deals with OVCAR-4 ovarian.
Experiment [15] relates to SK-OV-3 ovarian.
In experiment [16] the test system is IGROV1 ovarian.
In experiment [17] the test system is OVCAR-3 ovarian.
Experiment [18] deals with HS 578T breast.
Experiment [19] concerns NCI/ADR-RES ovarian.
Experiment [20] concerns SR leukemia.

Compounds without any hit were thinned out: in the full panel of roughly 83,000, 20% have a hit.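 48-hour exposure, single concentration, 96-well plates; percent growth endpoint where 0 means no net growth. Active: below 10.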 A number with no mark means an inactive call. Calls of active or inactive are those of the source.

Take `O=C(COc1ccc(/C=C2\CSc3ccccc3C2=O)cc1)Nc1nccs1`: the growth in [1] is 83.5%; in [2], 129%; in experiment [3], 95.2%; in experiment [4] it was 75.7%; in experiment [5] it was 85.5%; in [6], 104%. Moreover, the growth in [7] was 87.5%; in experiment [8], 159%; in experiment [9], -66.1% (active); in experiment [10], -30% (active); in experiment [11], -11% (active); in [12], 79.4%. Further, the growth was 92.6% in experiment [13]; 104% in [14]; 127% in [15]; -51.8% (active) in experiment [16]; 87.5% in experiment [17]; 135% in experiment [18]. Also, the growth in [19] is 80.1%.
`N#C/C(=C\c1ccc(-c2cc(C(F)(F)F)ccc2Cl)o1)c1nc(-c2ccco2)cs1`: the growth in [1] is 103%; in experiment [2] it was 91.6%; in experiment [3], 99%; in experiment [4] it was 87.9%; in [5], 121%; in experiment [6], 105%. The growth in experiment [7] is 86.2%; in experiment [8] it was 105%; in [9], 103%; in experiment [10] it was 101%; in experiment [11] it was 101%; in [12] it was 103%. For the same compound, the growth in experiment [13] is 98.9%; in [14], 85.1%; in experiment [15], 100%; in [16] it was 104%; in experiment [17], 113%; in experiment [18] it was 103%. Also, in experiment [19], the growth is 106%.
Regarding `C(=C\c1nccc2c1[nH]c1ccccc12)/c1ccccc1`, the growth in experiment [1] is 37.4%; in experiment [2] it was 38.3%; in experiment [3], 46.2%; in experiment [4] it was 13.2%; in experiment [5] it was 34%; in [6], 35.6%. For the same compound, the growth in [7] was -8.56% (active); in [8], 40.4%; in [10], 49.1%; in experiment [20] it was 82.7%; in experiment [12], 26.1%; in experiment [13], 62.9%. For the same compound, the growth was 14.9% in [14]; 24.7% in experiment [15]; -15.9% (active) in [16]; -13.3% (active) in experiment [17]; 29.2% in experiment [18]; 15.5% in experiment [19].
For `C#Cc1cccc(NC(=O)c2ccccc2NC(=O)CCl)c1`, the growth was 90.2% [8.25 µM] in experiment [1]; 94.1% [8.25 µM] in experiment [2]; 64.6% [8.25 µM] in experiment [3]; 86.9% [8.25 µM] in [4]; 91% [8.25 µM] in experiment [5]; 92% [8.25 µM] in experiment [6]. The growth in experiment [7] is 87.9% [8.25 µM]; in experiment [8], 107% [8.25 µM]; in experiment [9], 50.4% [8.25 µM]; in experiment [10], 70.3% [8.25 µM]; in experiment [11] it was 99.5% [8.25 µM]; in [12] it was 60.6% [8.25 µM]. The growth in [13] is 118% [8.25 µM]; in experiment [14] it was 82.3% [8.25 µM]; in [15] it was 95.2% [8.25 µM]; in experiment [16], -26.1% [8.25 µM] (active); in experiment [17] it was 90.6% [8.25 µM]; in [18] it was 69.3% [8.25 µM]. For the same compound, in experiment [19], the growth is 81.1% [8.25 µM].
`COc1ccc(-c2nc3ccc(-c4nc5ccc(N6CCN(C)CC6)cc5[nH]4)cc3[nH]2)cc1OC`: the growth is 45% in [1]; 85.4% in [2]; 71.1% in experiment [3]; 99.4% in experiment [4]; 84.3% in [5]; 100% in experiment [6]. In addition, the growth in experiment [7] is 71.9%; in [8], 76.6%; in [9], 51.7%; in [10], 61.1%; in [11], 110%; in experiment [12], 55.8%. Besides, the growth in experiment [13] was 99.1%; in experiment [14], 68.4%; in experiment [15], 74.2%; in [16], 79.6%; in experiment [17], 30.4%; in [18], 72.2%. Moreover, in experiment [19], the growth is 103%.
On to `CC1(C)CC[C@]2(C(=O)Nc3ccccn3)CC[C@]3(C)C(=CC[C@@H]4[C@@]5(C)C/C(=C/c6cccnc6)C(=O)C(C)(C)[C@@H]5CC[C@]43C)[C@H]2C1`, for which the growth in experiment [1] is 63.9%; in experiment [2], 42.5%; in [3] it was 32.6%; in experiment [4] it was 37.4%; in experiment [5] it was 68.9%; in [6] it was 26.5%. Further, the growth in experiment [7] was 36.3%; in experiment [8] it was 39.9%; in experiment [9], 20.9%; in experiment [10] it was 13.2%; in experiment [11], 13.3%; in experiment [12], 29.3%. Besides, the growth is 56.4% in experiment [13]; 26.7% in experiment [14]; 74% in experiment [15]; 52.8% in [16]; 35.4% in experiment [17]; 63.4% in experiment [18]. Further, in experiment [19], the growth was 42.2%.
For `COC(=O)[C@]12CCC(C)(C)C[C@H]1[C@H]1C(=O)C[C@@H]3[C@@]4(C)c5c([nH]c6ccccc6c5=O)C(C)(C)[C@@H]4CC[C@@]3(C)[C@]1(C)CC2`, the growth in experiment [1] is 75.5%; in [2], 52.4%; in [3] it was 70%; in [4], 67.2%; in experiment [5], 84.7%; in experiment [6], 53%. The growth in experiment [7] was 50.7%; in experiment [8], 69%; in experiment [9], 59.5%; in [10], 43.5%; in [11], 34.9%; in experiment [12], 59.2%. The growth in experiment [13] is 80.7%; in experiment [14], 49%; in [15], 86.4%; in [16], 94.5%; in [17] it was 63.2%; in experiment [18] it was 87.1%. The growth in experiment [19] was 49.6%.
Consider `COc1ccc(-n2nc(C)c3c(Nc4ccc(NC(=O)Nc5ccc(Cl)c(C(F)(F)F)c5)cc4)ncnc32)cc1`, for which the growth in [1] is -30.2% (active); in experiment [2], 6.63% (active); in experiment [3] it was 3.5% (active); in experiment [4], 4.67% (active); in experiment [5] it was 5.29% (active); in [6], 1.09% (active). Moreover, the growth in experiment [7] was -3.15% (active); in experiment [8], -3.28% (active); in experiment [9] it was 17.2%; in [10] it was 8.28% (active); in experiment [11], 0.105% (active); in experiment [12], 5.05% (active). Moreover, the growth in experiment [13] is 4.07% (active); in experiment [14], 20.8%; in experiment [15], 1.72% (active); in experiment [16], 18.6%; in experiment [17], 5.65% (active); in experiment [18], -12% (active). Also, the growth in experiment [19] was 1.32% (active).
With `CCc1c(Nc2ccccc2C)nc(N)[nH]c1=O`, the growth in [1] was 109%; in experiment [2] it was 94.5%; in experiment [3], 100%; in [4], 90.7%; in [5] it was 105%; in experiment [6], 106%. Besides, the growth was 90.9% in experiment [7]; 100% in [9]; 99.4% in experiment [10]; 85.9% in experiment [20]; 104% in experiment [11]; 119% in experiment [12]. The growth in experiment [13] was 92.3%; in experiment [14] it was 107%; in experiment [15], 109%; in [16] it was 93.4%; in experiment [17] it was 110%; in [18], 115%. In experiment [19], the growth was 109%.
For `CCOC(=O)c1sc2nc(-c3cccc(O)c3)nc(N3CCOCC3)c2c1C`, the growth is 78.9% in experiment [1]; 36.1% in experiment [2]; 50.7% in [3]; 25.4% in experiment [4]; 79.1% in [5]; 58.3% in experiment [6]. The growth in [7] is 72.3%; in experiment [8], 97.8%; in experiment [9], 42.2%; in experiment [10], 29.1%; in [11] it was 55.4%; in [12], 61.8%. In addition, the growth in experiment [13] is 88.3%; in [14], 51.3%; in experiment [15], 51.1%; in experiment [16], 16.9%; in [17], 60.5%; in [18] it was 15.5%. Moreover, the growth in experiment [19] was 59.6%.
As to `Cc1ncc(C(=O)Nc2ccc(CN3CCN(C)CC3)c(C(F)(F)F)c2)cc1C#Cc1cnc2cccnn12`, the growth was -55.4% (active) in [1]; -3.95% (active) in experiment [2]; 0.116% (active) in experiment [3]; 1.45% (active) in experiment [4]; -3.71% (active) in experiment [5]; -1.57% (active) in experiment [6]. In addition, the growth in [7] was -16.7% (active); in experiment [9], 5.77% (active); in [10] it was -0.188% (active); in [20], -14.9% (active); in experiment [11], 2.24% (active); in experiment [12], 6.1% (active). For the same compound, the growth in [13] is 13.8%; in experiment [14], -17% (active); in experiment [15], 22.9%; in experiment [16] it was 5.84% (active); in experiment [17], -0.593% (active); in experiment [18], -15.5% (active). Further, the growth in experiment [19] is 8.62% (active).
